Over roughly 8,300 sequences, “log2 fold change of degron read counts, EGFP-low vs EGFP+ sorted cells (limma voom), compound-induced degradation” has its median near -1.1; the highest 2% begin near 3.2. The list comes from a sample in which the highest values are over-represented; it also holds similar and randomly drawn sequences.
T1: CRBN, Q96SW2
T1 chain: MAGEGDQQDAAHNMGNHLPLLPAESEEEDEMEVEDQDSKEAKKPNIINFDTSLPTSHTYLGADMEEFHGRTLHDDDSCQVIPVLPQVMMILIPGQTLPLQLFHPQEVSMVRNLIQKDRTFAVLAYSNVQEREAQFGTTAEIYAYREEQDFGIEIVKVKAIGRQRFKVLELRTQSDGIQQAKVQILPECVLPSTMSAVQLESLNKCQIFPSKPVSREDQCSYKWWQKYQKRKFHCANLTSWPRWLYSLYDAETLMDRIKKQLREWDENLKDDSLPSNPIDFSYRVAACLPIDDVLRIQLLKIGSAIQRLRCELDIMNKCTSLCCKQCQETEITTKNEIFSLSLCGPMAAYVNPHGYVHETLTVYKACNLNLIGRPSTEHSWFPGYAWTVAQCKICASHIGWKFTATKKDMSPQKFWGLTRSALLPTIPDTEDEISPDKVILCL


Biological target: T1, CRBN, Q96SW2
Assay: log2 fold change of degron read counts, EGFP-low vs EGFP+ sorted cells (limma voom), compound-induced degradation; higher = more compound-induced degradation of the degron-EGFP fusion; degrons are variants of IKZF1/3 zinc finger 2; compound dose not given here
Conditions: Jurkat, 18 h
[1] = compound: compound 19 (5-tert-butyl-thalidomide)
[2] = compound: compound 22 (5-morpholino-thalidomide)
[3] = compound: compound 33 (diphenyl IMiD analogue)
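Further: pooled lentiviral library of zinc finger degron-EGFP fusions in mCherry-positive Jurkat cells, FACS-sorted after compound exposure, with degron abundance counted by next-generation sequencing.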

| Sequence | log2 fold change of degron read counts [1] | log2 fold change of degron read counts [2] | log2 fold change of degron read counts [3] | log2 fold change of degron read counts (compound: thalidomide) |
| --- | --- | --- | --- | --- |
| FRCPICGAIFTQKGNLLRHIKL [46F_47R_49P_50I_52G_53A_54I_55F_67L_, Q9UKT9] | -1.29 | -0.543 | 0.89 | 1.18 |
| FTCEQCGAQFTQKGNLLRHIKL [46F_47T_49E_50Q_52G_53A_54Q_55F_67L_, Q9UKT9] | -2.06 | -1.12 | 0.532 | -0.012 |
| FFCPICGHVFTQKGNLLRHIKL [46F_47F_49P_50I_52G_53H_54V_55F_67L_, Q9UKT9] | -0.996 | -1.35 | -1.19 | -1.12 |
| FACPICGHTFTQKGNLLRHIKL [46F_47A_49P_50I_52G_53H_54T_55F_67L_, Q9UKT9] | -2.03 | -2.66 | -2.44 | -2.56 |
| FKCNVCGAVFTQKGNLLRHIKL [46F_47K_49N_50V_52G_53A_54V_55F_67L_, Q9UKT9] | -2.44 | -2.91 | -3.25 | -2 |
| FNCEICGAHFTQKGNLLRHIKL [46F_47N_49E_50I_52G_53A_54H_55F_67L_, Q9UKT9] | 2.65 | 0.0954 | -0.0262 | -0.422 |
| FECEICGAHFTQKGNLLRHIKL [46F_47E_49E_50I_52G_53A_54H_55F_67L_, Q9UKT9] | -0.919 | -2.34 | 1.1 | 1.26 |
| FMCEICGAHFTQKGNLLRHIKL [46F_47M_49E_50I_52G_53A_54H_55F_67L_, Q9UKT9] | -0.196 | -0.917 | 1.94 | 0.547 |
| FACEICGAHFTQKGNLLRHIKL [46F_47A_49E_50I_52G_53A_54H_55F_67L_, Q9UKT9] | 3.32 | 1.02 | 0.285 | -0.547 |
| FWCEICGAHFTQKGNLLRHIKL [46F_47W_49E_50I_52G_53A_54H_55F_67L_, Q9UKT9] | 3.45 | 3.78 | 2.18 | 1.05 |
| FICEICGAHFTQKGNLLRHIKL [46F_47I_49E_50I_52G_53A_54H_55F_67L_, Q9UKT9] | -0.091 | 1.87 | 1.79 | 2.1 |
| FFCEICGAHFTQKGNLLRHIKL [46F_47F_49E_50I_52G_53A_54H_55F_67L_, Q9UKT9] | 3.34 | 3.33 | 2.07 | 1 |
| FQCEICGAHFTQKGNLLRHIKL [46F_47Q_49E_50I_52G_53A_54H_55F_67L_, Q9UKT9] | -0.0399 | 0.799 | 0.886 | 3.17 |
| FCCEICGAHFTQKGNLLRHIKL [46F_47C_49E_50I_52G_53A_54H_55F_67L_, Q9UKT9] | 2.06 | 0.682 | 1.31 | 1.03 |
| FYCEICGAHFTQKGNLLRHIKL [46F_47Y_49E_50I_52G_53A_54H_55F_67L_, Q9UKT9] | 3.61 | 3.49 | 2.57 | 1.24 |
| FLCEICGAHFTQKGNLLRHIKL [46F_47L_49E_50I_52G_53A_54H_55F_67L_, Q9UKT9] | 0.729 | -1.66 | 0.445 | 0.792 |
| FTCEICGAHFTQKGNLLRHIKL [46F_47T_49E_50I_52G_53A_54H_55F_67L_, Q9UKT9] | 0.467 | 0.746 | 1.69 | 2.11 |
